Test results as given in PubChem BioAssay (NCATS).
Results filed as inconclusive are left out. Active and inactive are the calls of the source. Calls come from the whole dose curve; as a rule, active = well fitted curve in either direction with a large enough effect (not every such curve was filed as active); inconclusive = small, poorly fitted or top-dose-only effect, or another doubt; inactive = flat fitted curve, though single readings scatter.

assay: AP1 Signaling Pathway (AID 357); settings: ME-180 AP-1-bla reporter, EGF-induced, beta-lactamase ratio, 5 h; at 7.69 µM (top of the series) unless noted;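 note: ME-180 reporter cells stimulated with EGF at its EC50 level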
Source text: NCGC Assay Overview: Activator protein-1 (AP-1), a transcription factor, plays an important role in tumor genesis by regulating genes involved in cell proliferation, differentiation, apoptosis, and angiogenesis. AP-1 activity is induced by a complex network of signaling pathways that involves extracellular signals, such as growth factors. The AP-1 protein complex formed from c-Fos and c-Jun binding to the AP-1 response element results in transcriptional activation of genes containing such elements within their promoter. Low molecular weight molecules have been discovered and developed to modulate various components of these signaling pathways, for example, MAP kinase inhibitors. However, many points of pathway modulation remain untested due to the lack of chemical probes making this signaling locus of general interest. Using a beta-lactamase reporter-gene under control of the AP-1 response element, a cell-based assay [CellSensor(TM) AP-1-bla ME-180 developed by Invitrogen Corp.] was used to measure EGF-induced signaling. Library compounds were measured for their ability to modulate positively or negatively the action of EC50 EGF on reporter gene activity. Compounds were screened in a titration series in 1536-well format. Positive and negative modulators were identified based on the AC50 values derived from the screening data.
NCGC Assay Protocol Summary: 2500 cells/5uL in Opti-MEM medium containing 0.5% dialyzed FBS, 0.1 mM NEAA, 1 mM sodium pyruvate and 10 mM HEPES was dispensed into 1536-well plates and cells were cultured at 37 degrees Celsius overnight. […] After centrifugation at 1000 rpm for 2 seconds the plates were incubated at 37 degrees Celsius for 5 hours. 1 uL of CCF4-dye mixture was added to each well. After incubated at room temperature for 2.5 hours the plates were measured on an EnVision plate reader at Excitation 405nm, Emission1=460nm and Emission 2=530nm. The %Activity was determined from the ratio of 460nm/530nm.
% is set by controls: 0 for no effect and ±100 for the full control effect.

Activity change, negative = inhibition, inactive:
C[C@@H]1C[C@H]2[C@H]3C[C@@H](F)C4=CC(=O)C=C[C@]4(C)[C@@]3(Cl)[C@@H](O)C[C@@]2(C)[C@@H]1C(=O)COC(=O)C(C)(C)C -11.4% [at 17.2 µM], CN(C)C(=O)/N=N\C(=O)N(C)C 9.37% [at 38 µM], NCCSS(=O)(=O)CCN 7.23%, COc1cc(N=C(N)N=C(N)N)c2ncccc2c1 -8.09%, C[C@@H]1O[C@@H](O)[C@@H](O)[C@H](O)[C@H]1O -1.53%, CC(C)C[C@H]1C(=O)N2CCC[C@@H]2[C@]2(O)O[C@](NC(=O)[C@H]3C=C4c5cccc6[nH]c(Br)c(c56)C[C@H]4N(C)C3)(C(C)C)C(=O)N12 -28.4% [at 17.2 µM], O=C(Nc1cccc2cccnc12)[C@@H]1[C@@H](C(=O)O)[C@H]2CC[C@@H]1O2 6.33%, CCCCN1CSC(=S)N(Cc2ccccc2)C1 3.6%, O=C(O)[C@@H]1[C@@H](C(=O)NCc2ccccn2)[C@@H]2C=C[C@@H]1O2 -9.66%, CC(C)(C)C1CCC2(CC1)CCN(CCCN1CCOCC1)CC2 11.9%, CN1CCC[C@H](C(=O)OCC(=O)[C@]2(O)CC[C@@H]3[C@H]4CCC5=CC(=O)CC[C@@]5(C)[C@H]4[C@@H](O)C[C@]32C)C1 11%, CCO[P@]1(=O)OC[C@@H]2O[C@H](n3cnc4c(N)ncnc43)[C@H](O)[C@@H]2O1 -10.8%, O=C(O)c1ccc(/C=N\N=C2c3ccccc3-c3ccccc32)cc1 -12.4%, Cc1cc(Cl)ccc1OCC(=O)Nc1nc(N)nc(N)n1 7.35%, O=C(O)C(Cc1cccs1)C(=O)O 7.58%, O=C(Nc1ccc(Nc2ccc3c(c2)C(=O)c2ccccc2C3=O)c2c1C(=O)c1ccccc1C2=O)c1ccccc1 -0.845%, COC(=O)[C@@H]1[C@H]2C[C@H]3c4[nH]c5cc(OC)ccc5c4CCN3C[C@@H]2C[C@@H](OC(=O)c2cc(OC)c(OC)c(OC)c2)[C@@H]1OC -23.7% [at 38 µM], CS(=O)(=O)N(CC(=O)O)Cc1ccccc1 13.2%, Nc1nc(Cl)cc(NCCO)n1 -4.13%, C[C@@H](C(=O)O)/C(=C/c1ccc2c(c1)OCO2)C(=O)O -12.8%, O=C(O)[C@@H]1[C@@H](C(=O)Nc2ccccc2)[C@@H]2C=C[C@@H]1O2 3.5%, Cc1ccc(S(=O)(=O)Oc2cc(N)c3c(n2)CCC3)cc1 11.1%, c1ccc(CCc2cccnc2)nc1 12.9%, O=C(O)c1nn(-c2ccc(Cl)cc2)c2c1C(=O)c1ccccc1C2=O -2.08%, N[C@H](CS(=O)O)C(=O)O 9.5% [at 38 µM], Cc1ccc(S(=O)(=O)O[C@@H]2[C@H]([C@@H]3COC(C)(C)O3)O[C@H]3OC(C)(C)O[C@@H]32)cc1 1.73%, CS[C@@H](CC(=O)O)C(=O)O 2.29%, O=C(O)[C@@H]1CCCN1Cc1c[nH]c2ccccc12 6.54%, CC(C)[C@@H](C)/C=C\[C@@H](C)[C@@H]1CC[C@H]2C3=CC=C4C[C@@H](O)CC[C@]4(C)[C@H]3CC[C@]21C -3.49%, Cc1ccc(S(=O)(=O)N2CCC(C(=O)O)(c3ccccc3)CC2)cc1 0.56%, COc1ccc(Cc2ccc3[nH]c(=O)cc(C)c3c2)cc1S(=O)(=O)O 7.37%, Nc1ccc(C(=O)C[C@H](N)C(=O)O)cc1O 8.27%, CN(C)C[C@H]1CCC2=C(C1=O)C(c1ccc(Cl)c(Cl)c1)C1=C(CC[C@H](CN(C)C)C1=O)O2 0.767%, NS(=O)(=O)c1ccc(NC(=O)Nc2ccccc2F)cc1 -3.3%, COc1ccc(Oc2ncc3nc(-c4ccc(Cl)cc4)c(=O)n(CCC#N)c3n2)cc1 -25.6%, COc1cc(OC)cc([C@H](CNc2ncnc3c2ncn3[C@@H]2O[C@@H](CO)[C@H](O)[C@@H]2O)c2ccccc2C)c1 -6.78% [at 38 µM], N=C(N)SCCSC(=N)N 5.54%, Cc1cc(OCc2nc(N)nc(N)c2-c2ccc(Cl)c(Cl)c2)ccc1[N+](=O)[O-] -18.3%

same assay, conditions: ME-180 AP-1-bla reporter, EGF-induced, beta-lactamase ratio, 5 h; at 17.2 µM (top of the series)

Activity change, negative = inhibition, inactive:
C(=C/c1ccccc1)/CN1CCN(C(c2ccccc2)c2ccccc2)CC1 -10.7%

same assay, conditions: ME-180 (cervical carcinoma) AP-1-bla reporter, EGF-induced, beta-lactamase ratio, 5 h; at 38 µM (top of the series)

Activity change, negative = inhibition, inactive:
C(=C/c1ccccc1)/CN1CCN(C(c2ccccc2)c2ccccc2)CC1 -3.02%
